From PubChem BioAssay (NCI)
About 79,000 compounds went through this panel and 15% of them were active in at least one assay; those are over-represented in the sample as a whole. Values without a mark were called inactive. Activity calls are given as the source filed them. No stated cut-off is given here; in the data, active means growth inhibition above about 70%; inactive means the rest.

Assays:
[1] = NCI Yeast Anticancer Drug Screen. Data for the rad50 strain (AID 155);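 further: 0% = growth of vehicle-only cultures of the same strain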; conditions: S. cerevisiae rad50 strain growth inhibition; at 50.0 µM; hits give high values
In short: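 Genetically altered yeast (DNA repair pathway); compound treatment; growth inhibition vs vehicle ctrl.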

[2] = NCI Yeast Anticancer Drug Screen. Data for the mec2-1 strain (AID 157); conditions: S. cerevisiae mec2-1 strain, at 50.0 µM, hits give high values
In short: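 Mutant yeast (mec2-1) grown with compound; growth inhibition relative to vehicle control reported.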

[3] = NCI Yeast Anticancer Drug Screen. Data for the sgs1 mgt1 strain (AID 161);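 further: 0% = growth of cultures given vehicle only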; conditions: S. cerevisiae sgs1 mgt1 strain, at 50.0 µM, hits give high values
In short: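 Growth of a repair-deficient yeast mutant was monitored after compound treatment and expressed as inhibition relative to vehicle-treated cultures.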

[4] = NCI Yeast Anticancer Drug Screen. Data for the cln2 rad14 strain (AID 165);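 further: 0% = growth equal to vehicle treated cultures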; conditions: S. cerevisiae cln2 rad14 strain, at 50.0 µM, hits give high values
In short: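 Readout is yeast growth inhibition versus vehicle-treated controls, using a strain with cln2 and rad14 alterations exposed to compound.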

[5] = NCI Yeast Anticancer Drug Screen. Data for the bub3 strain (AID 167); conditions: S. cerevisiae bub3 mutant strain, at 50.0 µM, hits give high values
In short: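 Yeast carrying a defined mutation is treated with each compound, and growth is compared with that of vehicle-exposed cells to give inhibition.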

[6] = NCI Yeast Anticancer Drug Screen. Data for the mlh1 rad18 strain (AID 175); conditions: S. cerevisiae mlh1 rad18 strain growth inhibition; at 50.0 µM; hits give high values
In short: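 Genetically defined yeast (DNA repair-deficient) exposed to compounds; growth inhibition determined relative to vehicle.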

## CN1C(=O)C(=O)N(C)C(=O)C1=O
[1]
  growth inhibition: 8.75%
[2]
  growth inhibition: 11.2%
[3]
  growth inhibition: 10.7%
[4]
  growth inhibition: 7.1%
[5]
  growth inhibition: 12.8%
[6]
  growth inhibition: 9.6%

## CCOC(=O)/C=C\C(=O)O.[Mn]
[1]
  growth inhibition: -16.2%
[2]
  growth inhibition: -21.4%
[3]
  growth inhibition: -7.65%
[4]
  growth inhibition: -22.9%
[5]
  growth inhibition: -31%
[6]
  growth inhibition: -33.5%

## CCOC(=O)/C(C#N)=C(O)\C(=C\c1ccc(Cl)cc1)NC(=O)c1ccc(NC(C)=O)cc1
[1]
  growth inhibition: 8.9%
[2]
  growth inhibition: -0.3%
[3]
  growth inhibition: -17.4%
[4]
  growth inhibition: 9.2%
[5]
  growth inhibition: -8.1%
[6]
  growth inhibition: 5.65%

## CCCN1c2c3c(O)c4c(O)c(C)c5c(c4c2O)C(=O)C(C)(O/C=C/C(OC)C(C)C(OC(C)=O)C(C)C(O)C(C)C(O)C(C)/C=C/C=C(/C)C(=O)N3C1C)O5 (stereo unspecified)
[1]
  growth inhibition: 22.6%
[2]
  growth inhibition: 35.9%
[3]
  growth inhibition: 44%
[4]
  growth inhibition: 37.2%
[5]
  growth inhibition: 19%
[6]
  growth inhibition: 18.2%

## CC(C)C1NC(=O)NC1=O (stereo unspecified)
[1]
  growth inhibition: -4%
[2]
  growth inhibition: -23.2%
[3]
  growth inhibition: -3.7%
[4]
  growth inhibition: 10.7%
[5]
  growth inhibition: 0.65%
[6]
  growth inhibition: -4.4%

## Nc1ccc(OCCCc2c(N)nc(N)nc2N)c(Cl)c1
[1]
  growth inhibition: 98% (active)
[2]
  growth inhibition: 99.1% (active)
[3]
  growth inhibition: 99.3% (active)
[4]
  growth inhibition: 98.2% (active)
[5]
  growth inhibition: 98.3% (active)
[6]
  growth inhibition: 98.5% (active)

## CC(=O)NS(=O)(=O)c1ccc(NC(=O)CCC(=O)O)cc1
[1]
  growth inhibition: -8.95%
[2]
  growth inhibition: -20.4%
[3]
  growth inhibition: 2.4%
[4]
  growth inhibition: 7.2%
[5]
  growth inhibition: 9.1%
[6]
  growth inhibition: 4%

## CN(C)CCC(=O)N1CCc2c([nH]c3ccccc23)C1c1cccnc1 (stereo unspecified)
[1]
  growth inhibition: -15.2%
[2]
  growth inhibition: -34.6%
[3]
  growth inhibition: -21.6%
[4]
  growth inhibition: 6.55%
[5]
  growth inhibition: 5.65%
[6]
  growth inhibition: -40.5%

## CCCCCC(=O)OCC(COC(=O)CCCCC)OC(=O)CCCCC
[1]
  growth inhibition: -2.65%
[2]
  growth inhibition: 23.1%
[3]
  growth inhibition: -5.05%
[4]
  growth inhibition: 12.6%
[5]
  growth inhibition: 10.9%
[6]
  growth inhibition: 20.6%

## CCOC(=O)COc1ccc(Cc2ccc3c(c2)OCO3)cc1C
[1]
  growth inhibition: -0.7%
[2]
  growth inhibition: 3.1%
[3]
  growth inhibition: -2.45%
[4]
  growth inhibition: -6.05%
[5]
  growth inhibition: 16.2%
[6]
  growth inhibition: 0.9%

## C=C(C(=O)O)C1CC[C@@]2(C)CC(O)CC(=C)C2C1 (stereo partly specified)
[1]
  growth inhibition: 16.4%
[2]
  growth inhibition: -0.95%
[3]
  growth inhibition: -8.1%
[4]
  growth inhibition: 5.3%
[5]
  growth inhibition: -2.9%
[6]
  growth inhibition: 14.7%

## Cn1ccnc1CC(C)(O)c1ccccc1 (stereo unspecified)
[1]
  growth inhibition: -13.2%
[2]
  growth inhibition: -17.4%
[3]
  growth inhibition: -44.9%
[4]
  growth inhibition: 3.9%
[5]
  growth inhibition: -23.4%
[6]
  growth inhibition: 6.8%

## O=C(O)C(=O)Cc1cccc(Cl)c1[N+](=O)[O-]
[1]
  growth inhibition: 2.15%
[2]
  growth inhibition: 5.25%
[3]
  growth inhibition: 13.4%
[4]
  growth inhibition: -10.6%
[5]
  growth inhibition: -4.75%
[6]
  growth inhibition: 15%

## O=C(CC(C(=O)c1cccs1)c1cccs1)c1ccsc1 (stereo unspecified)
[1]
  growth inhibition: -4.2%
[2]
  growth inhibition: -24.1%
[3]
  growth inhibition: 10.6%
[4]
  growth inhibition: 11.1%
[5]
  growth inhibition: 2.9%
[6]
  growth inhibition: -4.1%

## Cc1cc(Cl)cc(CN(C)Cn2c(=O)cc[nH]c2=O)c1O
[1]
  growth inhibition: 6.45%
[2]
  growth inhibition: -7.65%
[3]
  growth inhibition: 2.7%
[4]
  growth inhibition: -31.9%
[5]
  growth inhibition: 8.45%
[6]
  growth inhibition: 2.2%

## COC1=C2CC(C)CC(OC)C(O)C(C)/C=C(\C)C(OC(N)=O)C(OC)/C=C\C=C(/C)C(=O)NC(=C(C=NC(C)(C)C)C1=O)C2=O (stereo unspecified)
[1]
  growth inhibition: 9.15%
[2]
  growth inhibition: 23.2%
[3]
  growth inhibition: 23.2%
[4]
  growth inhibition: 46.1%
[5]
  growth inhibition: 6.4%
[6]
  growth inhibition: 18.5%

## Cc1cc(C(=O)O)c2cc(Br)ccc2n1
[1]
  growth inhibition: 4.2%
[2]
  growth inhibition: 12.3%
[3]
  growth inhibition: 15.2%
[4]
  growth inhibition: 17.3%
[5]
  growth inhibition: 11.2%
[6]
  growth inhibition: -4.5%

## COC(=O)CC1C=CC(OC)[C@@]2(C)C(=O)C=C(C)C(=O)[C@@H]12 (stereo partly specified)
[1]
  growth inhibition: 4.85%
[2]
  growth inhibition: -1.95%
[3]
  growth inhibition: 18.6%
[4]
  growth inhibition: -16.6%
[5]
  growth inhibition: 3.8%
[6]
  growth inhibition: 3.15%

## COC(=O)[CH2][Ge]([c]1ccccc1)[c]1ccccc1.COC(=O)[CH2][Ge]([c]1ccccc1)[c]1ccccc1
[1]
  growth inhibition: 15.8%
[2]
  growth inhibition: 9.15%
[3]
  growth inhibition: 37.3%
[4]
  growth inhibition: -5%
[5]
  growth inhibition: -12.2%
[6]
  growth inhibition: -8.3%

## O=C1CSC(c2cccc(Cl)c2)N1N1C(=O)CSC1c1cccc(Cl)c1 (stereo unspecified)
[1]
  growth inhibition: 6.3%
[2]
  growth inhibition: 19.4%
[3]
  growth inhibition: -7.15%
[4]
  growth inhibition: -0.6%
[5]
  growth inhibition: 2.05%
[6]
  growth inhibition: 13.4%

## CN(C)CC(C(N)=O)C(N)=O
[1]
  growth inhibition: -26.1%
[2]
  growth inhibition: -18.8%
[3]
  growth inhibition: -19.8%
[4]
  growth inhibition: 9.6%
[5]
  growth inhibition: -10.5%
[6]
  growth inhibition: 7.45%
